In PubChem BioAssay (Tox21):
Results filed as inconclusive are left out. Active and inactive are the calls of the source. Unless noted, the call rests on the fitted dose curve; in most records, active means well fitted curve in the direction sought with a large enough effect in the repeat runs; inconclusive means weak or mixed curves; inactive means no such curve, though single readings can be large; an effect the other way counts as inactive or inconclusive.

How the values were obtained:
[1] = qHTS assay to identify small molecule agonists of the vitamin D receptor (VDR) signaling pathway - cell viability counter screen (AID 743224); further: series mostly up to about 63 µM; nearly all actives have a fitted effect of over 50% in size
In short: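 Viability is measured in the same wells as the VDR-bla reporter assay: after 16 h compound treatment and 2 h substrate loading, CellTiter-Glo is added and luminescence read 30 min later.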

[2] = qHTS assay to identify small molecule agonists of the NFkB signaling pathway (AID 1159509; active means well fitted curve in the direction sought with a large enough effect in the signal ratio in the repeat runs, not every such curve was filed as active; the % refers to the signal ratio; further: series mostly up to about 61 µM)
In short: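 After overnight attachment, reporter cells received test compounds, DMSO or positive controls and were incubated 5 hr at 37 C. FRET substrate was then added for 1.5 hr at room temperature before dual-emission fluorescence reading.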

[3] = qHTS assay to identify small molecule agonists of the NFkB signaling pathway - cell viability counter screen (AID 1159515; calls by dose curve; further: series mostly up to about 61 µM; nearly all actives have a fitted effect of over 55% in size)
In short: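 Multiplexed viability readout: after the 5 hr compound exposure and 1.5 hr FRET substrate step, CellTiter-Glo reagent went into the same NFkB-bla ME-180 wells; ATP luminescence was measured after 30 min at room temperature.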

[4] = qHTS assay to identify small molecule agonists of the endoplasmic reticulum stress response signaling pathway (AID 1159516; active means well fitted activation curve with a large enough effect in the signal ratio in the repeat runs, not every such curve was filed as active; the % refers to the signal ratio)
In short: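 Tox21 10K library screened in quantitative HTS format on ESRE-bla HeLa cells, a beta-lactamase reporter under ER stress response element control; 5 hr treatment, FRET read.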

[5] = qHTS assay to identify small molecule antagonists of the retinoid-related orphan receptor gamma (ROR-gamma) signaling pathway - cell viability counter screen (AID 1159520); further: nearly all actives have a fitted effect of over 50% in size
In short: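 Tet-on ROR gamma CHO cells (1,000/well) were plated 4 hr, given compounds in DMSO for 2 hr at 37 C, then induced with 1 uM final doxycycline for 16 hr. Viability was read as ATP by CellTiter-Glo luminescence after 30 min.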

[6] = biological target: Nuclear receptor ROR-gamma (Homo sapiens) (UniProt P51449); test: qHTS assay to identify small molecule antagonists of the retinoid-related orphan receptor gamma (ROR-gamma) signaling pathway (AID 1159521;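 further: CHO cells with doxycycline inducible ROR-gamma driving an RORE luciferase reporter; top concentration of the series differs between compounds; nearly all actives have a fitted effect of over 50% in size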)
In short: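 Tet-on ROR-gamma CHO cells with ROR response element-luciferase reporter; compounds added 2 hr before 1 uM doxycycline induction, then 16 hr at 37 C. Antagonism scored as decreased ONE-Glo luminescence.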

[7] = qHTS assay to identify small molecule agonists of the AP-1 signaling pathway - cell viability counter screen (AID 1159525; calls by dose curve; further: nearly all actives have a fitted effect of over 55% in size)
In short: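 ME-180 AP-1-bla, 2500 cells/well, Opti-MEM + 0.5% dialyzed FBS; overnight 37 °C; cpd 15-pt titration, 5 h 37 °C; CellTiter-Glo 30 min RT; luminescence read; normalised to TOAB and DMSO controls.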

[8] = qHTS assay to identify small molecule agonists of the AP-1 signaling pathway (AID 1159526; calls by dose curve)
[9] = qHTS assay to identify small molecule agonists of the RXR signaling pathway - cell viability counter screen (AID 1159529); further: series mostly up to about 77 µM; nearly all actives have a fitted effect of over 50% in size
In short: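 RXR-alpha-UAS-bla HEK 293T cells in medium with 2% charcoal-stripped FBS were pre-incubated 5 hr, then compound-treated 16 hr at 37 C. Viability was read by CellTiter-Glo luminescence in the same wells as the beta-lactamase assay, with tetraoctyl ammonium bromide as positive control.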

[10] = qHTS assay to identify small molecule antagonists of the retinoid acid receptor (RAR) signaling pathway - cell viability counter screen (AID 1159551); further: nearly all actives have a fitted effect of over 35% in size
In short: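 Cytotoxicity counter screen in C3RL4 cells: 6 h compound exposure with 1 uM retinol (final), viability from cellular ATP by luminescence.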

[11] = qHTS assay to identify small molecule antagonists of the retinoic acid receptor (RAR) signaling pathway (AID 1159552; further: nearly all actives have a fitted effect of over 50% in size)
In short: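 Retinol signaling pathway inhibitors screened in C3RL4 RARE-luciferase reporter cells seeded overnight at 37 C, then compounds added with 1 uM (final) retinol as pathway substrate. After 6 hr at 37 C, luciferase luminescence read after 30 min at room temperature.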

[12] = qHTS assay to identify small molecule agonists of the retinoic acid receptor (RAR) signaling pathway (AID 1159553)
In short: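 Agonist activity was scored in C3RL4 cells bearing a retinoic acid response element luciferase construct. Cells were treated with compounds for 6 hr at 37 C, and luciferase signal was measured as luminescence.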

[13] = qHTS assay to identify small molecule antagonists of the vitamin D receptor (VDR) signaling pathway - cell viability counter screen (AID 743225); further: nearly all actives have a fitted effect of over 50% in size
In short: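 VDR-UAS-bla HEK 293T cells were plated and incubated 4 h at 37C, then dosed with compound plus 3 nM (final) 1-alpha,25-dihydroxyvitamin D3 for 16 h. After the 2 h beta-lactamase read, viability in the same wells was read as CellTiter-Glo luminescence after 30 min at room temperature.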

[14] = biological target: Retinoic acid receptor RXR-alpha (Homo sapiens) (UniProt P19793); test: qHTS assay to identify small molecule agonists of the RXR signaling pathway (AID 1159527; calls by dose curve; further: nearly all actives have a fitted effect of over 35% in size)
Chain of Retinoic acid receptor RXR-alpha (Homo sapiens) (P19793 whole entry, looked up): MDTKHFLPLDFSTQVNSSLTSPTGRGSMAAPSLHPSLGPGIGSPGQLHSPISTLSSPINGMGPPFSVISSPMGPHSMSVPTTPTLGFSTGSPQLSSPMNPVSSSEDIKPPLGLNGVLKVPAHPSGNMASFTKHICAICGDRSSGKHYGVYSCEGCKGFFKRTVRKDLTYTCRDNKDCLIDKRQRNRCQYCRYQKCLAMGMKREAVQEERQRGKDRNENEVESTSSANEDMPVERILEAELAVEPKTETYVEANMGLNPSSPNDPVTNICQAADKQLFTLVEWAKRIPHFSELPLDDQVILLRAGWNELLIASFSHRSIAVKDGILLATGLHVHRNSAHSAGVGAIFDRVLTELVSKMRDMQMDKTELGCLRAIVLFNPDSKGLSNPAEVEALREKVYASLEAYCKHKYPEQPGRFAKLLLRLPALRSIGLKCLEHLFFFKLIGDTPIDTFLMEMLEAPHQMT
In short: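 GeneBLAzer RXR-alpha-UAS-bla HEK 293T cells in 2% charcoal-stripped FBS medium were exposed to compounds for 16 hr at 37 C in agonist mode. Beta-lactamase reporter read as 460/530 nm FRET ratio after 2 hr substrate loading.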

[15] = qHTS assay to identify small molecule agonists of the endoplasmic reticulum stress response signaling pathway - cell viability counter screen (AID 1159517; calls by dose curve)
In short: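 Luminescence readout: CellTiter-Glo, 30 min RT, same wells as the ESRE-bla reporter read. HeLa ESRE-bla, 1,500 cells/well, o/n 37 C; cpd 5 hr 37 C/5% CO2.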

Measured: Potency

C=C(C)CN(CC)c1c([N+](=O)[O-])cc(C(F)(F)F)cc1[N+](=O)[O-]
not listed: [13] | [14] | [15]
inactive: all other assays above

CS(=O)(=O)c1cc(C(F)(F)F)ccc1C(=O)c1cnoc1C1CC1
not listed: [7] | [14] | [15]
inactive: all other assays above

CCC(=O)C(CCN(C)C)(c1ccccc1)c1ccccc1
not listed: [8] | [11] | [15]
inactive: all other assays above

Cc1cc(C)nc(Nc2ccccc2)n1
not listed: [6] | [7] | [11] | [12] | [13]
inactive: all other assays above

O=C(Oc1ccc(Br)cc1)N1CCN2CCC1CC2
not listed: [6] | [7] | [11]
inactive: all other assays above

Fc1cc(Br)ccc1CBr
not listed: [11] | [12] | [15]
inactive: all other assays above

O=C(O)c1cccc(Cl)c1
not listed: [6] | [13] | [15]
inactive: all other assays above

C[C@]12CC[C@H]3[C@@H](CC=C4C[C@@H](O)CC[C@@]43C)[C@@H]1CC[C@@H]2O
not listed: [6] | [7] | [9]
inactive: all other assays above

OC(c1ccccc1)(c1ccccc1)C1CCNCC1
not listed: [6] | [11] | [15]
inactive: all other assays above

Cc1ccccc1CO[C@@H]1C[C@@]2(C(C)C)CC[C@]1(C)O2
not listed: [6] | [9] | [10] | [11]
inactive: all other assays above

Cc1cccc(C#N)c1
not listed: [3] | [11] | [12] | [13]
inactive: all other assays above
